Inconclusive results are not listed. Active and inactive are the calls of the source. How the source made its calls, unless noted: active means hit-call score of the fitted dose curve at least 0.9, where 1 is the maximum; inactive means score below 0.9.

In assay [1] the target is Myc proto-oncogene protein (Homo sapiens) (UniProt P01106). Kind of assay: ATG_Myc_CIS: Attagene CIS-FACTORIAL HepG2 Assay for human Myelocytomatosis (Myc) Proto-Oncogene Transcription Factor (AID 2282990). The conditions noted are these: HepG2, Attagene cis-reporter transcription factor activity; actives raise or lower the signal. The procedure, abridged:
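Cells of the HepG2 human liver line bear multiple cis-driven reporter transcription units. Reporter mRNA after 24 h exposure is reverse-transcribed, amplified, labelled and resolved by capillary electrophoresis, with gain- or loss-of-signal fitting relative to DMSO.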

Assay [2] is described as follows: ATG_NRF2_ARE_CIS: Attagene CIS-FACTORIAL HepG2 Assay for human Nuclear Factor Erythroid 2 Related Factor 2 (NFR2) response to Antioxidant Response Elements (ARE) (AID 2282992).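 On AC50: reporter mRNA level measured by RT-PCR and capillary electrophoresis fluorescence.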 The conditions noted are these: HepG2 Attagene ARE/NRF2 reporter, transcription factor activity; actives raise or lower the signal. The method in brief:
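Transient MRTU transfection of HepG2; 24 h compound exposure; TriZol RNA, RT with oligo(dT), PCR, 6-FAM primer extension, HpaI cut, CE. Bidirectional fit vs DMSO.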

Assay [3] in a line: ATG_Oct_MLP_CIS: Attagene CIS-FACTORIAL HepG2 Assay for human Octamer-Binding Transcription Factor (Oct) (AID 2282993). The conditions noted are these: HepG2 Attagene cis-factorial Oct reporter, mRNA; actives raise or lower the signal. The procedure, abridged:
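Transfected HepG2 cells, 24 h treatment. Reporter mRNA quantified by RT-PCR–capillary electrophoresis; bidirectional fitting against DMSO.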

Assay [4] addresses Cellular tumor antigen p53 (Homo sapiens) (UniProt P04637). Kind of assay: ATG_p53_CIS: Attagene CIS-FACTORIAL HepG2 Assay for human p53 Transcription Factor (AID 2282994). The conditions noted are these: HepG2 p53 cis-element reporter, Attagene mRNA; actives raise or lower the signal. The procedure, abridged: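 HepG2, transient MRTU transfection (cis promoter elements, endogenous TFs); 24 h dosing; RNA isolation, RT-PCR, 6-FAM primer extension, HpaI digest, CE fluorescence; bidirectional fit vs DMSO.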

The target of assay [5] is human Peroxisome Proliferator-activated Receptor delta (PPARd), PPARD (gene 5467) (UniProt Q03181). Put plainly: ATG_PPARd_TRANS: Attagene TRANS-FACTORIAL HepG2 Assay for human Peroxisome Proliferator-activated Receptor delta (PPARd) (AID 2283002; active means hit-call score of the fitted dose curve at least 0.9, where 1 is the maximum). The method in brief:
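Cell-based TRANS reporter: HepG2, transient MRTU transfection, 24 h exposure. Readout = reporter mRNA (RT-PCR/CE, 6-FAM). Gain-of-signal fit vs DMSO control.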

Assay [6] deals with Retinoic acid receptor alpha (Homo sapiens) (UniProt P10276). Kind of assay: ATG_RARa_TRANS: Attagene TRANS-FACTORIAL HepG2 Assay for human Retinoic Acid Receptor alpha (RARa) (AID 2283005; active means hit-call score of the fitted dose curve at least 0.9, where 1 is the maximum). The procedure, abridged:
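Reporter transcripts, measured by RT-PCR with fluorescent labeling and capillary electrophoresis after 24 h dosing, reflect activity of an exogenous human RARa–GAL4 fusion in transiently transfected HepG2. Fitted for increase relative to DMSO.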

The target in assay [7] is Peroxisome proliferator-activated receptor gamma (Homo sapiens) (UniProt P37231). Put plainly: ATG_PPARg_TRANS: Attagene TRANS-FACTORIAL HepG2 Assay for human Peroxisome Proliferator-activated Receptor-gamma (PPARg) (AID 2283007; active means hit-call score of the fitted dose curve at least 0.9, where 1 is the maximum). The procedure, abridged: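 Chimeric NR-Gal4 transactivation is measured in transiently transfected HepG2 cells by reporter mRNA induction at 24 h. Detection uses RT-PCR with fluorescent labelling and capillary electrophoresis; DMSO defines baseline.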

Assay [8] addresses Nuclear receptor subfamily 1 group I member 2 (Homo sapiens) (UniProt O75469). Put plainly: ATG_PXR_TRANS: Attagene TRANS-FACTORIAL HepG2 Assay for human Pregnane X Receptor (PXR) (AID 2283008; active means hit-call score of the fitted dose curve at least 0.9, where 1 is the maximum). The method in brief:
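Read-out is fluorescence of labelled reporter cDNA fragments separated by capillary electrophoresis after RT-PCR and HpaI digestion. Source: HepG2 cells carrying PXR-GAL4/UAS reporter constructs, treated 24 h; activity fitted upward relative to DMSO.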

For assay [9], the target named is human RAR-related Orphan Receptor beta (RORb), RORB (gene 6096) (UniProt Q92753). Kind of assay: ATG_RORb_TRANS: Attagene TRANS-FACTORIAL HepG2 Assay for human RAR-related Orphan Receptor beta (RORb) (AID 2283010; active means hit-call score of the fitted dose curve at least 0.9, where 1 is the maximum). The procedure, abridged:
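HepG2 cells transiently transfected with GAL4-UAS reporter units expressing chimeric NR-Gal4 protein; reporter mRNA measured 24 h after dosing by RT-PCR, 6-FAM labelling and capillary electrophoresis. Gain-of-signal fitted relative to DMSO baseline.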

Assay [10] deals with human Retinoic Acid Receptor gamma (RARg), RARG (gene 5916) (UniProt P13631). Put plainly: ATG_RARg_TRANS: Attagene TRANS-FACTORIAL HepG2 Assay for human Retinoic Acid Receptor gamma (RARg) (AID 2283009; active means hit-call score of the fitted dose curve at least 0.9, where 1 is the maximum). The method in brief: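 HepG2 transiently transfected with GAL4-UAS reporter units and chimeric NR-Gal4 constructs; 24 h compound exposure. Reporter mRNA quantified by RT-PCR, FAM labeling, HpaI digestion and capillary electrophoresis; gain-of-signal versus DMSO.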

For assay [11], the target named is human RAR-related Orphan Receptor gamma (RORg), RORC (gene 6097) (UniProt P51449). Put plainly: ATG_RORg_TRANS: Attagene TRANS-FACTORIAL HepG2 Assay for human RAR-related Orphan Receptor gamma (RORg) (AID 2283011; active means hit-call score of the fitted dose curve at least 0.9, where 1 is the maximum). The procedure, abridged: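 Reporter transcripts from a transfected RORg-GAL4 chimera in HepG2 cells were quantified 24 h after dosing by RT-PCR, 6-FAM labelling, HpaI digestion and capillary electrophoresis; increases over DMSO baseline were fitted.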

Assay [12] deals with human Retinoic Acid Receptor beta (RARb), RARB (gene 5915) (UniProt P10826). Kind of assay: ATG_RARb_TRANS: Attagene TRANS-FACTORIAL HepG2 Assay for human Retinoic Acid Receptor beta (AID 2283004; active means hit-call score of the fitted dose curve at least 0.9, where 1 is the maximum). The method in brief: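 Induction of reporter mRNA from a chimeric RARb-Gal4 construct was measured by RT-PCR, FAM labelling, HpaI digestion and capillary electrophoresis. Measurements followed 24 h compound treatment of transiently transfected human HepG2 liver cells, with DMSO as baseline.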

For assay [13], the target named is human Peroxisome Proliferator-activated Receptor alpha (PPARa), PPARA (gene 5465) (UniProt Q07869). Put plainly: ATG_PPARa_TRANS: Attagene TRANS-FACTORIAL HepG2 Assay for human Peroxisome Proliferator-activated Receptor alpha (PPARa) (AID 2283001; active means hit-call score of the fitted dose curve at least 0.9, where 1 is the maximum). The method in brief: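 Read-out is fluorescence of reporter cDNA fragments resolved by capillary electrophoresis after RT-PCR. Human HepG2 liver cells carried transfected PPARa-Gal4 chimera and GAL4-UAS reporter units, treated 24 h; activity scored as increase over DMSO.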

A short description of assay [14]: BSK_3C_TissueFactor: BioMAP Diversity Plus: 3C Assay for Tissue Factor Biomarker Activity (AID 2282997). The conditions noted are these: BioMAP 3C HUVEC, tissue factor biomarker readout; actives raise or lower the signal. The method in brief:
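Dosing of human umbilical vein endothelial cells preceded a 24 h incubation. Tissue Factor was then read by ELISA, with increases and decreases both scored relative to DMSO controls.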

Assay [15] is described as follows: BSK_3C_uPAR: BioMAP Diversity Plus: 3C Assay for Urokinase-type plasminogen activator receptor (uPAR) Biomarker Activity (AID 2282998). The conditions noted are these: BioMAP 3C HUVEC, uPAR biomarker ELISA; actives raise or lower the signal. The method in brief: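 Readout: ELISA for surface uPAR. System: human umbilical vein endothelial primary cells, 24 h after chemical exposure. Analysis: bidirectional fit, DMSO baseline.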
(An ELISA detects its analyte on a solid surface through an enzyme-linked reagent.)

A short description of assay [16]: BSK_3C_VCAM1: BioMAP Diversity Plus: 3C Assay for Vascular cell adhesion molecule 1 (VCAM1) Biomarker Activity (AID 2282999). Particulars: BioMAP 3C HUVEC, VCAM1 ELISA, cytokine-stimulated; actives raise or lower the signal. The procedure, abridged: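 Endothelial cells from human umbilical vein are treated with test chemical. At 24 h, VCAM-1 is measured by ELISA, and responses in either direction are fitted relative to DMSO.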

Assay [17] can be described thus: BSK_4H_Eotaxin3: BioMAP Diversity Plus: 4H Assay for Eotaxin 3 Biomarker Activity (AID 2283000).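 Further: CCL26 protein level quantified by ELISA in parallel with SRB cytotoxicity check.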 Particulars: primary human endothelial cells (HUVEC); actives raise or lower the signal. The procedure, abridged:
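Human umbilical vein endothelial cells (BSK_4H system) dosed with test chemical; Eotaxin-3 (CCL26) measured by ELISA 24 h after dosing. Bidirectional curve fitting relative to DMSO negative control as baseline.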

Assay [18] in a line: BSK_3C_Proliferation: Cell Proliferation Assessment in the BioMAP Diversity Plus: 3C Assay (AID 2283006). The conditions noted are these: primary human endothelial cells (HUVEC). The procedure, abridged: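 Subconfluent HUVEC (3C system) cultured with chemical; relative cell number read at 48 h by sulforhodamine B total-protein staining (0.1% SRB after 10% TCA fixation, 560 nm). Bidirectional fit relative to DMSO.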

Sequence of human Peroxisome Proliferator-activated Receptor delta (PPARd), PPARD (gene 5467) (Q03181 whole entry, looked up): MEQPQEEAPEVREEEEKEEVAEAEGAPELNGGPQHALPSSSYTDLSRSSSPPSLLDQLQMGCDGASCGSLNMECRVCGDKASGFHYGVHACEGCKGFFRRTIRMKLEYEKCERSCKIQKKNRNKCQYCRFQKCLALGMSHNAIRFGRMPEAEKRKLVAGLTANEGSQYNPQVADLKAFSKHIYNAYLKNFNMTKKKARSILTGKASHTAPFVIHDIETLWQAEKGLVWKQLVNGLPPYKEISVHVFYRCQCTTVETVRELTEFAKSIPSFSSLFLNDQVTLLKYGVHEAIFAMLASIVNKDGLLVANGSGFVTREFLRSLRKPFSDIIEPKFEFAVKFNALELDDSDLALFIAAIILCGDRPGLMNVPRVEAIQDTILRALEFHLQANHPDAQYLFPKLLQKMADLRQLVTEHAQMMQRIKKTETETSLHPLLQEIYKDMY
Sequence of human Retinoic Acid Receptor gamma (RARg), RARG (gene 5916) (P13631 whole entry, looked up, the tested form may be a part): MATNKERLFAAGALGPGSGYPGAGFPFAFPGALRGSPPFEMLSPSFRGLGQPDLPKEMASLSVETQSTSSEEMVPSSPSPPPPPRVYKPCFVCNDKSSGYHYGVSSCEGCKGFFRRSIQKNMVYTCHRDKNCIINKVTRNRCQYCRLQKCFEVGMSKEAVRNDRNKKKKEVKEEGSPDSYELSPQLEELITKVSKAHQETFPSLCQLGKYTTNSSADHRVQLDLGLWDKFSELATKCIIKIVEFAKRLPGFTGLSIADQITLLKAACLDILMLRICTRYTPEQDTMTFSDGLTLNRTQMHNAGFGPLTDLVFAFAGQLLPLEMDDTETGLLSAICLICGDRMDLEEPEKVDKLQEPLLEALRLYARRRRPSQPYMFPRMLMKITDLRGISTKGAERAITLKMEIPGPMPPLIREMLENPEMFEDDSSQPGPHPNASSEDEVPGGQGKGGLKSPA
Sequence of human Retinoic Acid Receptor beta (RARb), RARB (gene 5915) (P10826 whole entry, looked up, the tested form may be a part): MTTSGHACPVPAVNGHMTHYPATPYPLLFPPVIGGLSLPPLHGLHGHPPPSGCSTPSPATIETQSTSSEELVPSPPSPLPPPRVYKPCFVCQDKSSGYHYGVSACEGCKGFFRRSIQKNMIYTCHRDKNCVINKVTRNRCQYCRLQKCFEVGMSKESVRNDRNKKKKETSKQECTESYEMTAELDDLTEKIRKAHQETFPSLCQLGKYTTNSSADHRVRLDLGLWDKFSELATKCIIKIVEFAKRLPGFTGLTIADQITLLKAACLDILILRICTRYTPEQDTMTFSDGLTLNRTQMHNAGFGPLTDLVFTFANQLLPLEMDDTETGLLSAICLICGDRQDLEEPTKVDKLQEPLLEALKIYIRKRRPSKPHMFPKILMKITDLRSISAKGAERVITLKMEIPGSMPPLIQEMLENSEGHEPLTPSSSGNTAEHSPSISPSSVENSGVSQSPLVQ
Sequence of Nuclear receptor subfamily 1 group I member 2 (Homo sapiens) (O75469 whole entry, looked up, the tested form may be a part): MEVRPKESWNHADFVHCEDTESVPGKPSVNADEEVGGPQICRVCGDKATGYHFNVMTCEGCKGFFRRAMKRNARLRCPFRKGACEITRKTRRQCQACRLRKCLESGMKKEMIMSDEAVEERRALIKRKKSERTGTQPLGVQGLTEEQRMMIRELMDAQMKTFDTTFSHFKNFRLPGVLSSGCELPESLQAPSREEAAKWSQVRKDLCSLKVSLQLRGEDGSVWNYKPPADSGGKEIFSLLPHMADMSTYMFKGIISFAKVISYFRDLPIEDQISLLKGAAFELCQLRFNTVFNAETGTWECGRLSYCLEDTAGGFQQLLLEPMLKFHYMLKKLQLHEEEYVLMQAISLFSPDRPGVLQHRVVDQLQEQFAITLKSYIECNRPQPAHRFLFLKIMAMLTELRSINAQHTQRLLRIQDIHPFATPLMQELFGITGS
Sequence of Myc proto-oncogene protein (Homo sapiens) (P01106 whole entry, looked up): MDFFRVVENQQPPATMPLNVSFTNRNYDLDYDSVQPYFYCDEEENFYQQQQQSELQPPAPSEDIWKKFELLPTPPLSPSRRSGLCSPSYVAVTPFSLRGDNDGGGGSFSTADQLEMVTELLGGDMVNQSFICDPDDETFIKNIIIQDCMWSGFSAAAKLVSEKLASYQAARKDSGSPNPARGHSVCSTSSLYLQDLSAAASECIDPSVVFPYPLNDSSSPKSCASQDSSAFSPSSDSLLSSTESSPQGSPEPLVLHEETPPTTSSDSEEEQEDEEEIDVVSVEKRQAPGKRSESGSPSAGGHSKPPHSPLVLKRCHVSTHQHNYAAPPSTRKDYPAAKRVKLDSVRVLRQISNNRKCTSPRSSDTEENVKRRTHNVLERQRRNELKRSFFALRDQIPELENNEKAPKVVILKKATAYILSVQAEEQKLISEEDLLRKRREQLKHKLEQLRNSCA
Sequence of Peroxisome proliferator-activated receptor gamma (Homo sapiens) (P37231 whole entry, looked up, the tested form may be a part): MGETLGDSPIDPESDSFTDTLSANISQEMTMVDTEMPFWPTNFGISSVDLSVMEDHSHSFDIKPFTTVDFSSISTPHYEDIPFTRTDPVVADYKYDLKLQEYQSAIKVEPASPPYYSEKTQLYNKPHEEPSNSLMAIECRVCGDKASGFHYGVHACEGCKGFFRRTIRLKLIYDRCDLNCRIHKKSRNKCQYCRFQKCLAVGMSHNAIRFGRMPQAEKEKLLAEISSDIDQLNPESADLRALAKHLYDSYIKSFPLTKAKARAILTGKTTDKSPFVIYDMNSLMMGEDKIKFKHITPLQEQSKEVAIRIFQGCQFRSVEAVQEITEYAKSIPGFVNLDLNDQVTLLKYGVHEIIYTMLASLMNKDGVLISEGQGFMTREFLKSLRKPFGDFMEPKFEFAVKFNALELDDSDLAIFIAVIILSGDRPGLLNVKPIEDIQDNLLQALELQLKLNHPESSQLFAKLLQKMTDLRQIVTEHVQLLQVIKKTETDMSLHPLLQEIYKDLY
Sequence of Retinoic acid receptor alpha (Homo sapiens) (P10276 whole entry, looked up, the tested form may be a part): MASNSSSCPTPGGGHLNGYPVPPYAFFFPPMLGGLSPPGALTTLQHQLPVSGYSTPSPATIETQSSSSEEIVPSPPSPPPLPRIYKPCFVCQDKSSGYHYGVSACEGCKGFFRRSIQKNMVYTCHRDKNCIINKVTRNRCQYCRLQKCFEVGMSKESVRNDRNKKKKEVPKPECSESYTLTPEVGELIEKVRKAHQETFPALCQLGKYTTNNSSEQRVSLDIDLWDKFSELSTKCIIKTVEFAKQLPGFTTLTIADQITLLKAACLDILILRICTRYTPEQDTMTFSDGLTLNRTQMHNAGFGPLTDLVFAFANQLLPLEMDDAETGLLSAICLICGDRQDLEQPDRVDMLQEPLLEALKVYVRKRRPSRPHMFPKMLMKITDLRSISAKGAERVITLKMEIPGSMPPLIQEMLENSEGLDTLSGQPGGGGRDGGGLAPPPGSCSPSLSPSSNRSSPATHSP
Sequence of human RAR-related Orphan Receptor beta (RORb), RORB (gene 6096) (Q92753 whole entry, looked up, the tested form may be a part): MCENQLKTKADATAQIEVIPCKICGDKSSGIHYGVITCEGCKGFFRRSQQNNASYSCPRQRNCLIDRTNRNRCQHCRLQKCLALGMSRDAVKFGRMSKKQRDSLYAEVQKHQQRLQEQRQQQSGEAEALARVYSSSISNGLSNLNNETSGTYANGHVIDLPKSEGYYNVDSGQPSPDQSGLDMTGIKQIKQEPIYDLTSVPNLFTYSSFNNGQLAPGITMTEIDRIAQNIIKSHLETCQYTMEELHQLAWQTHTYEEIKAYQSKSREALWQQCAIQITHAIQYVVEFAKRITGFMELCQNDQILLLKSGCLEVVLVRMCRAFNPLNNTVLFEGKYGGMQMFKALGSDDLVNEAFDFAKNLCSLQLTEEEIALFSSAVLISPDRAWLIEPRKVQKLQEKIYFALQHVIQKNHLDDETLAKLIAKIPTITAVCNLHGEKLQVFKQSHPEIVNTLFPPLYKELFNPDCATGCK
Sequence of human RAR-related Orphan Receptor gamma (RORg), RORC (gene 6097) (P51449 whole entry, looked up, the tested form may be a part): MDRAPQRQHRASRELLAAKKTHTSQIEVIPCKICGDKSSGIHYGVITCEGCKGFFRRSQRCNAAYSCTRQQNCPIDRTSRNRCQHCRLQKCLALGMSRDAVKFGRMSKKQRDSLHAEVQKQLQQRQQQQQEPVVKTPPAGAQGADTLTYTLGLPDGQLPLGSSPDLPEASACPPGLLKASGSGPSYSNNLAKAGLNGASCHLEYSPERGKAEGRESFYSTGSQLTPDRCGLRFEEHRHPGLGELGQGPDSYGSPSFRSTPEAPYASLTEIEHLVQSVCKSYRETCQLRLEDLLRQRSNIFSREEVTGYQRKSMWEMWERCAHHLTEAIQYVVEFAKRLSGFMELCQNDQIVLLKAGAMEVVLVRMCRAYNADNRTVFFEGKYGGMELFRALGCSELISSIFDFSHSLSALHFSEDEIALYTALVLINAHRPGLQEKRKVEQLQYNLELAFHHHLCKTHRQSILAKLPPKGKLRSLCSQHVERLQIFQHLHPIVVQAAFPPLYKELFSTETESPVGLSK
Sequence of human Peroxisome Proliferator-activated Receptor alpha (PPARa), PPARA (gene 5465) (Q07869 whole entry, looked up, the tested form may be a part): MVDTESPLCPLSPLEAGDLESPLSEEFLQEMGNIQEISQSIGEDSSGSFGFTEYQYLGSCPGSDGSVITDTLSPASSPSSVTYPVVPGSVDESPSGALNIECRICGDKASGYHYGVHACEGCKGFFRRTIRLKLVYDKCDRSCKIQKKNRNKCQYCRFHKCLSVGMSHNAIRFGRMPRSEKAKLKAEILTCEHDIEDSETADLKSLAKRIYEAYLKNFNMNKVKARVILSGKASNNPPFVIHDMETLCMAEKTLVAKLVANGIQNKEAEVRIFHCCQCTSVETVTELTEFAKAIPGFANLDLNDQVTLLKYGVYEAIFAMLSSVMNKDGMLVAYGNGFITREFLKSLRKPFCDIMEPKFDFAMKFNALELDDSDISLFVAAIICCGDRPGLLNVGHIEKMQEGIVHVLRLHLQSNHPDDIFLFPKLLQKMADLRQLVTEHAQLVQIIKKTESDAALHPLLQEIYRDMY

With `Cc1ccc2c(c1)C(=O)OC2=O`, the molecule was classed as inactive in [1], in assay [2], in [3], in assay [4], in assay [5] and in assay [6]. The molecule was classed as inactive in assay [7], in assay [8] and in assay [9].

With `Nc1ccc2c(O)cc(S(=O)(=O)O)cc2c1`, the molecule was called inactive in assay [1], in assay [2], in assay [3], in assay [4], in [7] and in assay [8]. Besides, the molecule was called inactive in [10], in assay [9] and in assay [11].

Consider `CC(=O)OCCCc1ccccc1`, for which the result in [1], in assay [2], in assay [3], in [4], in assay [6] and in assay [8] was inactive. For the same molecule, the call in assay [10] and in assay [11] was inactive.

As for `CN1CCOCC1`, the call in assay [1], in assay [2], in assay [3], in assay [4], in [12] and in assay [6] was inactive. In addition, the molecule was called inactive in [10] and in [9].

Usually AC50 stands for the midpoint of the concentration-response curve, whichever way the signal moves. `CC=CC=CCOC(=O)C(C)C`: the call in assay [1], in assay [3], in [4], in [13] and in assay [11] was inactive. In addition, the AC50 was 27.1 µM (active) in assay [2] and 11.1 µM (active) in [7].

On to `C#CC(C)N(C)C(=O)Nc1ccc(Cl)cc1` (stereo not given), for which the outcome in [1], in [3], in assay [4], in assay [7], in assay [8] and in assay [10] was inactive. Besides, in [9], the molecule was classed as inactive. Also, in assay [2], the AC50 is 48.4 µM (active).

Take `CC1C2CC(CC2C2CCCC(O)C2)C1(C)C` (stereo not given): the result in [1], in assay [2], in assay [3], in assay [4], in [5] and in assay [7] was inactive. Moreover, the molecule was classed as inactive in assay [10] and in assay [11].

As for `CC(C)(C)c1ccc(C(=O)O)cc1`, the molecule was classed as inactive in assay [1], in assay [2], in [3], in assay [4], in assay [7] and in assay [8].

Turning to `CCCC(=O)c1ccccc1`, the outcome in assay [1], in assay [2], in assay [3], in assay [4], in assay [7] and in assay [9] was inactive. In addition, in assay [11], the molecule was called inactive.

Take `Cc1ccc(N)c(S(=O)(=O)O)c1`: the molecule was called inactive in [1], in assay [2], in [3], in [4], in [7] and in [8]. The outcome in assay [11] was inactive.

For the molecule `O=C(Nc1ccc2c(O)c(N=Nc3ccc(N=Nc4ccc(S(=O)(=O)O)cc4)cc3)c(S(=O)(=O)O)cc2c1)c1ccccc1`, the molecule was classed as inactive in assay [1], in assay [2], in assay [4], in [14], in assay [15] and in assay [16]. For the same molecule, the outcome in assay [17], in assay [18], in assay [7] and in assay [8] was inactive.

As to `CC(O)C1CCCCC1` (stereo not given), the call in assay [1], in [2], in assay [3], in assay [13], in assay [6] and in [7] was inactive. Moreover, the molecule was called inactive in assay [10].

As to `CC1(C)O[C@@H]2C[C@H]3[C@@H]4CCC5=CC(=O)C=C[C@]5(C)[C@@]4(F)[C@@H](O)C[C@]3(C)[C@]2(C(=O)CO)O1`, the molecule was classed as inactive in assay [1], in assay [2], in [4], in assay [5], in assay [9] and in assay [11]. The AC50 in [8] is 4.98 µM (active).

As to `COc1cccc(OC)c1O`, the molecule was classed as inactive in assay [1], in assay [2], in assay [4] and in assay [8].

Consider `CCCCCCOCCOCCO`, for which the outcome in assay [1], in assay [2], in assay [3], in assay [5], in assay [7] and in [8] was inactive. For the same molecule, the molecule was classed as inactive in assay [10].

Take `CC(C)NCC(O)COc1ccc(CC(N)=O)cc1` (stereo not given): the result in assay [1], in assay [4], in assay [13], in [6], in assay [7] and in [8] was inactive. Also, the half-maximal activity concentration (AC50) in assay [2] was 61.5 µM (active).

Turning to `C=CC(=C)CCCC(C)(C)OC(C)=O`, the result in assay [1], in assay [2], in [3], in assay [13], in assay [12] and in assay [7] was inactive. Moreover, the molecule was classed as inactive in assay [8] and in [11].

For `CCOC(=O)CN`, the call in assay [1], in assay [2], in [4], in [5], in assay [12] and in [7] was inactive. In addition, the molecule was classed as inactive in assay [10] and in assay [9].

For the origin of these results see PubChem BioAssay (EPA / NIEHS).
